Test results from PubChem BioAssay.
Active and inactive are the calls of the source. How the calls were made is not given here.

target: Pantothenate synthetase (Mycobacterium tuberculosis (strain ATCC 25618 / H37Rv)) (UniProt P9WIL5); experiment: Recombinant Mtb pantothenate synthetase (PanC) inhibitors, coupled enzyme, confirmatory (AID 375); settings: coupled enzyme assay; at 10 µM, active compounds read high;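 further: 0% = full reaction with vehicle and 100% = no enzyme background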
Sequence (P9WIL5 whole entry, looked up): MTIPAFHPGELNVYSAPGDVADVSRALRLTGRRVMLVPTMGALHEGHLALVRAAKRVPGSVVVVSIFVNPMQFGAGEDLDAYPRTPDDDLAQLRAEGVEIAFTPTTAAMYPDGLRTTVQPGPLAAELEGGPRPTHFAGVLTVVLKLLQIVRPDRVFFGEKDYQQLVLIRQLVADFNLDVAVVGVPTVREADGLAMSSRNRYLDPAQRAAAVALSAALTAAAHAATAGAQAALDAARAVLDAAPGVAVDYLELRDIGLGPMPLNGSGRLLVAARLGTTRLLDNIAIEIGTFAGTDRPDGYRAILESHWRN

Structure (SMILES) | inhibition
N#Cc1ccc(CSc2nnc(-c3cnccn3)o2)cc1 | 5% (inactive)
Cc1cc(=O)oc2c1c(C)nn2-c1ccc(C(=O)OC(C)C)cc1 | 0% (inactive)
CCOC(=O)c1cccnc1SCC(=O)NC(C)CC (stereo not given) | 0% (inactive)
O=C(CSC1=NCCS1)NCc1ccco1 | 0% (inactive)
C=CCSc1nc(N)c2c(C)c(C)sc2n1 | 0% (inactive)
O=C(CSc1nc2ccccc2[nH]1)c1ccc2c(c1)OCO2 | 0% (inactive)
O=C(c1ccccc1)N1CCN(Cc2ccccc2Br)CC1 | 3% (inactive)
CCOc1ccc(NC(=O)CN2C(=O)C3CCCN3C2=O)cc1 (stereo not given) | 0% (inactive)
Cc1cc(NC(=O)Cn2cnc3c(cnn3C(C)(C)C)c2=O)no1 | 3% (inactive)
Cc1cccc2cc(CN(CCN3CCCC3)C(=O)NC3CCCCC3)c(=O)[nH]c12 | 0% (inactive)
CCSc1ncc(C#N)c(=O)[nH]1 | 0% (inactive)
CCCC(C)C1C(C#N)=C(N)Oc2cc(C)oc(=O)c21 (stereo not given) | 1% (inactive)
CC(=O)c1c(C)nn(CC(O)COc2ccc3c(c2)CCC3)c1C (stereo not given) | 0% (inactive)
CC(=O)NCCn1ccc2ccccc21 | 0% (inactive)
Cc1c(Cl)cccc1N1C(=O)c2ccccc2C1=O | 0% (inactive)
CN(C(=O)c1cc2sccc2n1C)C1CCCCC1 | 6% (inactive)
N=c1c[n+](N2CCOCC2)[n-]o1 | 0% (inactive)
COc1cccc(NC(=O)N2CCCC2C(=O)Nc2ccc3c(c2)OCO3)c1 (stereo not given) | 4% (inactive)
COC(=O)c1[nH]c2c(c1C)C(=O)CC(c1cc(OC)ccc1OC)C2 (stereo not given) | 0% (inactive)
O=c1cc(CSc2nnnn2-c2ccccc2)nc2scc(-c3ccccc3)n12 | 3% (inactive)

Structure (SMILES) | inhibition
Cn1cc(-c2nc3ccccc3[nH]2)c2ccccc21 | 4% (inactive)
COc1ccc(S(=O)(=O)N2CCN(CC(=O)Nc3ccc(C)c(F)c3)CC2)cc1 | 0% (inactive)
Cn1c(=O)c2c(ncn2CC(O)CO)n(C)c1=O (stereo not given) | 0% (inactive)
Cc1cc(NCC2CCCO2)n2c(nc3ccccc32)c1C#N (stereo not given) | 1% (inactive)
COc1ccccc1NC(=O)N(C1CCCC1)C1CCN(C(C)=O)CC1 | 1% (inactive)
CC(OC(=O)CNC(=O)C12CC3CC(CC(C3)C1)C2)C(=O)Nc1ccc(N2CCOCC2)cc1 (stereo not given) | 0% (inactive)
CCOc1ccc(C(CC(=O)O)NC(=O)c2ccco2)cc1OC (stereo not given) | 2% (inactive)
Cc1ccc(-c2nn(-c3ccccc3)cc2CN(Cc2ccccc2)C(=O)CCC(=O)O)o1 | 8% (inactive)
FC(F)(F)c1nnc2sc(-c3cccs3)nn12 | 4% (inactive)
Cc1[nH]c2ccccc2c(=O)c1CN(C)Cc1ccccc1 | 6% (inactive)
CCOc1ccc(N(CC(=O)NC2CCCC(C)C2C)S(=O)(=O)c2c(C)noc2C)cc1 (stereo not given) | 2% (inactive)
CCOCCc1nnc(NC(=O)c2ccc(OC)c(OC)c2)s1 | 0% (inactive)
COc1ccc(-n2ccnc2SCC(=O)NCc2ccc3c(c2)OCO3)cc1 | 1% (inactive)
O=C(Nc1nccs1)c1ccc(Cl)c(S(=O)(=O)N2CCCCC2)c1 | 0% (inactive)
C[C@]12CCC(=O)C=C1CC[C@@H]1[C@@H]2CC[C@@]2(C)[C@H]1CC[C@]2(O)C(=O)CO | 0% (inactive)
CCOc1ccc(C(=O)N2CCC(C(=O)c3ccc4c(c3)OCCO4)CC2)cc1 | 7% (inactive)
CCOC(=O)N1CCC(NC(=O)c2ccc3c(c2)sc2nc(-c4cccc(OC)c4)cn23)CC1 | 0% (inactive)
Cc1cccc(N2CCN(C(=O)Cn3ccc4ccccc4c3=O)CC2)c1C | 0% (inactive)
O=C(NCc1ccc2c(c1)OCO2)c1ccccn1 | 6% (inactive)
O=C(c1cccnc1NCc1ccccc1)N1CCOCC1 | 0% (inactive)
